# Experimental data from PubChem BioAssay AID624337 (National Center for Advancing Translational Sciences (NCATS), 2012).
# Results filed as inconclusive are left out. Calls of active or inactive are those of the source. The call rests on the fitted dose curve; in most records, active means well fitted curve in the direction sought with a large enough effect; inconclusive means small, poorly fitted or top-dose-only effect; inactive means flat fitted curve, though single readings scatter.
# Test: Quantitative high throughput screen for delayed death inhibitors of the malarial parasite plastid: Hit Validation with Dd2 at 96hr using Flow Cytometry
# Conditions: P. falciparum Dd2 growth; parasitemia, lower = inhibition: at 50 µM (top of the series)
# From the text: The goal of this screen is to discover new antimalarial compounds that act by inhibiting the development of the apicoplast organelle in the malarial parasite Plasmodium falciparum. Some antibiotics, such as azithromycin and tetracycline, are known to interfere with the apicoplast translational machinery, and have a potent antimalarial effect. […] We developed a cell-based quantitative high throughput screen that leverages this "delayed death" phenotype to enrich for compounds that target the apicoplast. To detect small molecules that cause the delayed death phenotype, erythrocytes infected with firefly luciferase-expressing parasites were incubated with compounds for either one or two generations, corresponding to 48 and 96 hours, respectively. Growth inhibition was detected by a decrease in luciferase activity. Compounds that inhibited parasite growth in the second generation at least five-fold more potently than in the first generation were defined as delayed death inducing. These compounds were selected for confirmatory screening using a flow cytometry based assay. This hit validation assay used the Dd2 cell line and measured at 96 hours. NIH Molecular Libraries Probe Production Network [MLPCN] NIH Chemical Genomics Center [NCGC] MLPCN Grant: R21 NS059500 Assay Provider: David Fidock and Eric Ekland, Columbia University
# Test compounds were diluted in 20 microliters of complete media (RPMI 1640 with 0.5% w/v Albumax (GIBCO), 24 mM sodium bicarbonate (Sigma) and 10 ug/mL gentamycin (Gibco)) in clear 384-well plates (Greiner). All liquid handling was conducted using a Bio Tek Precision 2000 pipetting system. Twenty microliters of infected erythrocytes, 0.2% parasitemia (for 48 hour time points) or 0.1% parasitemia (for 96 hour time points) were added to the compound dilutions (1% hematocrit, final concentration; 40 microliters, total culture volume). The assay plates were incubated for 48 hours, or 96 hours, at 37 masculine C in a humidified chamber (Billups- Rothenberg, Del Mar, CA, USA), gassed with 5%CO2/5%O2/ 90%N2. After two generations (96 hours), 5 microliters of culture were harvested and transferred to a second 384 well plate for fluorescent staining. Samples were stained with 30 microliters of 2 x SYBR Green I (Invitrogen) and 150nM MitoTracker Deep Red (Invitrogen) diluted in 0.9% NaCl, 0.2% dextrose (Baxter) supplemented with 2.5% Fetal Calf Serum (Gibco) (saline/FCS). Mature erythrocytes lack nuclei and mitochondria, therefore only parasitized erythrocytes retain the SYBR Green I and MitoTracker Deep Red. After 30 minutes at 37 masculine C, the stained cells were diluted in an additional 60 microliters of saline/FCS. The samples were harvested directly from the 384 well plate using a Hypercyt High Capacity Flow Platform (Intellicyt) paired with a C6 Flow Cytometer (Accuri). The flow cytometry files were analyzed using FlowJo software (FlowJo).
Structure (SMILES),Potency,"parasitemia, lower = inhibition"
CO[C@@H]1[C@@H](OC2OC(C)C(OC3CC(C)(O)C(OC(=O)CC(C)C)C(C)O3)C(N(C)C)C2O)[C@@H](CC=O)C[C@@H](C)C(=O)/C=C\C2O[C@H]2C[C@@H](C)OC(=O)C[C@H]1OC(C)=O (some centres not stated),0.0981 µM (active),
CCCCOc1ccc(N2C(N)=NC(N)=NC23CCCCC3)cc1,4.34 µM (active),
O=C(CSc1ccc(-c2cccnc2)nn1)Nc1ccccc1C(F)(F)F,6.51 µM (active),
COc1ccc(NC(=S)N2CCC(Cc3ccccc3)CC2)cc1OC,,0.714 (active)
CCCCN(CCCNC(=O)C1CCN(C(=O)c2cc3sccc3n2C)CC1)Cc1ccccc1,0.389 µM (active),
Cc1ccc(-n2c(-c3ccc(Cl)cc3)c[n+]3c2CCC3)cc1,0.0825 µM (active),
COc1cccc(CN2CCN(c3nc4nonc4nc3N3CCCCC3)CC2=O)c1,5.78 µM (active),
CCOc1ccc(S(=O)(=O)Nc2cc(S(=O)(=O)N(CC)CC)ccc2N2CCCC2)cc1,13.9 µM (active),
CCCc1c(CC)c(=N)c2ccccc2n1C,0.113 µM (active),
CN(C)c1ccc(CN(C(=O)c2ccccc2Br)C2CCS(=O)(=O)C2)cc1 (configuration not stated),29.1 µM (active),
CCOc1ccc(NC(=O)C[n+]2ccc(N(C)C)cc2)cc1,0.121 µM (active),
c1csc(CNc2ncnc3nc[nH]c23)c1,31.3 µM (active),
Cc1sc2nc[nH]c(=O)c2c1-c1ccc(Cl)cc1,9.78 µM (active),
Cc1ccc(CN2CCC(n3nccc3NC(=O)c3ccccc3C)CC2)o1,12.8 µM (active),
CCOC(=O)c1ccc2c(c1)n(CC)c(/C=C/N(C)c1ccccc1)[n+]2CC,0.185 µM (active),
Cc1c(F)c(N2CCNC(C)C2)cc2c1c(=O)c(C(=O)O)cn2C1CC1 (configuration not stated),0.479 µM (active),
CCCCN(CCCNC(=O)c1ccc(CS(=O)(=O)c2ccc(OC)cc2)o1)Cc1ccccc1,1.66 µM (active),
CC1=Nc2cc(C(=O)N3CCCC3)ccc2Sc2ccc(C)cc21,,0.0412 (active)
COc1ccc(Nc2nnc(-c3ccc(C)cc3)c3ccccc23)cc1C(=O)N1CCCCC1,25.7 µM (active),

Structure (SMILES),Potency,"parasitemia, lower = inhibition"
CC(=O)NC[C@@H]1CN(c2ccc(N3CCOCC3)c(F)c2)C(=O)O1,18 µM (active),
O=C(c1ccc([N+](=O)[O-])cc1)n1nc(-c2ccccc2)nc1NCc1ccc(F)cc1,24.6 µM (active),
Brc1cccc(OCCCCN2CCCCC2)c1,2.79 µM (active),
Clc1ccc(-c2c[n+](Cc3ccc(Cl)cc3Cl)c3n2CCCCC3)cc1,0.244 µM (active),
N#Cc1cccc(NC(=O)Cn2c3[n+](c4ccc(C(F)(F)F)cc42)CCCCC3)c1,0.424 µM (active),
Cc1ccc(S(=O)(=O)Nc2ccc(C(=O)Nc3ccncc3)cc2)cc1,14 µM (active),
CC(C)C(=O)NCCSc1c[nH]c2ccccc12,5.01 µM (active),
COCCNC(=O)c1cccc(OC2CCN(Cc3cccc(SC)c3)CC2)c1,,1.86 (inactive)
O=C(CNC(=O)C1CCCCC1)OC(C(=O)c1ccccc1)c1ccccc1 (configuration not stated),,0.991 (active)
O=C(Nc1ccccc1N1CCOCC1)c1cccc(S(=O)(=O)N2CCOCC2)c1,10.6 µM (active),
CCc1nc(SCC(=O)Nc2ccc(N(C)C)cc2)n[nH]1,15.1 µM (active),
COc1ccc(CNC(=O)C2CCC(CNS(=O)(=O)c3cccc4cccnc34)CC2)cc1 (configuration not stated),38.9 µM (active),
CCC(=O)OC1C(N(C)C)CC(C)O[C@H]1O[C@H]1[C@H](C)[C@@H](O[C@H]2CC(OC)[C@@H](O)C(C)O2)[C@H](C)C(=O)O[C@@H](CC)[C@](C)(O)[C@@H](O)[C@H](C)C(=O)[C@@H](C)C[C@]1(C)O (some centres not stated),4.56 µM (active),
CCOc1ccc(C(=O)Nc2ccc(N3CCN(C)CC3)cc2)cc1,,0.471 (active)
COc1ccc2c(ccc[n+]2CC(=O)c2ccccc2)c1,5.18 µM (active),
COc1ccccc1N1CCN(CCC(=O)Nc2ccc(F)cc2)CC1,8.91 µM (active),
COc1ccc(C(=O)N2CCN(S(=O)(=O)c3ccc(C)cc3C)CC2)cc1OC,29.7 µM (active),
COc1ccc2cc3cc(C(=O)Nc4ccc5c(c4)OCO5)oc3nc2c1,24.9 µM (active),
